Experimental data published in PubChem BioAssay (NCATS).
Records with an inconclusive call do not appear. Calls of active or inactive are those of the source. The call rests on the fitted dose curve; in most records, active means well fitted activation curve with a large enough effect; inconclusive means small, poorly fitted or top-dose-only effect; inactive means no such curve, though single readings can be large or run the other way.

Biological target: Rap guanine nucleotide exchange factor 3 (Homo sapiens) (UniProt O95398)
Assay: Confirmatory qHTS for agonist of cAMP-regulated guanine nucleotide exchange factor 3 (EPAC1) (AID 1645881);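 further: EPAC1 catalysed release of BODIPY-GDP from Rap1B seen as fluorescence loss; 100% = effect of cAMP agonist control; nearly all actives have a fitted effect of over 75% in size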
Conditions: EPAC1 Rap1B BODIPY-GDP exchange fluorescence; series mostly up to 154 µM

Sequence of Rap guanine nucleotide exchange factor 3 (Homo sapiens) (O95398 whole entry, looked up): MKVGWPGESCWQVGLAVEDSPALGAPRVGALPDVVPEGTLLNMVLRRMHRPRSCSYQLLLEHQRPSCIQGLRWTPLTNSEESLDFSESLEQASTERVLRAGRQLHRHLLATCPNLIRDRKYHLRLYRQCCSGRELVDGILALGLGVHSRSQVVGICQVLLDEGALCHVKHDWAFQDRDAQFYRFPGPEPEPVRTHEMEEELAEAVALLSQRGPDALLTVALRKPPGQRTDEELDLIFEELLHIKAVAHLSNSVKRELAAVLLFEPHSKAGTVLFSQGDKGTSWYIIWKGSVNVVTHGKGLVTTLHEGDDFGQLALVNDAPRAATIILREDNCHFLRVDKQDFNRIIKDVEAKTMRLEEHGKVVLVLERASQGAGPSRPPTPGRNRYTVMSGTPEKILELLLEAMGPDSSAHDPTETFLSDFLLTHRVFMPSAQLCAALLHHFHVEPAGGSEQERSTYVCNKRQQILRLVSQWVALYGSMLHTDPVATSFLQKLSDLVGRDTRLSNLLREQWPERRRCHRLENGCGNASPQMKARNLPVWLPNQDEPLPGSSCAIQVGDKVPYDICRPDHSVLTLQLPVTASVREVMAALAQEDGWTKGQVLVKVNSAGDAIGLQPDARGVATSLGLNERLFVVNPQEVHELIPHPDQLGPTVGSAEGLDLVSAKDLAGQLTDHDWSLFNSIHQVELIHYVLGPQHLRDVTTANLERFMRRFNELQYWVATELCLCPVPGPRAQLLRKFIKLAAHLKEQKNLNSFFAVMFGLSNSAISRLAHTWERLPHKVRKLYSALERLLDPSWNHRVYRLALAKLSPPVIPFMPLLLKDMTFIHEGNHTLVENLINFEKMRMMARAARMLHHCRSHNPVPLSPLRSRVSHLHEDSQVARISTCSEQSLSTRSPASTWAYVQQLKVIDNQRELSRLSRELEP

Potency, inactive:
Cc1ccc(Nc2nnc(-c3ccc(C)c(S(N)(=O)=O)c3)c3ccccc23)cc1
C=CS(=O)(=O)N(Cc1ccccc1Br)[C@H](CO)CC(C)C
CCN(C(=O)Cn1c(C(=O)OC)cc2sccc21)c1cccc(C)c1
Cc1ccc(-c2cc(C(=O)Nc3ccc(S(=O)(=O)Nc4onc(C)c4C)cc3)c3ccccc3n2)cc1
O=C(Nc1cccc(S(=O)(=O)NC2=NCCCCC2)c1)c1cc(-c2ccc(Cl)cc2)nc2ccccc12
CCc1ccccc1OCC(=O)NCC1COc2ccccc2O1 (stereo not given)
O=C1N(Cc2ccccc2)c2ccccc2C1(O)c1c[nH]c2ccccc12 (stereo not given)
Cc1[nH]n(-c2ccccc2)c(=O)c1C=Nc1ccc(S(=O)(=O)N=C(N)N)cc1
CCN1CCc2c(sc(NC(=O)c3cc4ccccc4cc3OC)c2C(N)=O)C1
COc1cccc(C(=O)Nc2cccc(C(=O)OCc3cc(=O)n4c(C)csc4n3)c2)c1
CCc1nc2c(OCC3CCCCC3)cccn2c1N(C)C(=O)c1ccc(C)cc1
Fc1ccccc1C1CC(c2ccco2)=Nc2ccccc2S1 (stereo not given)
O=c1[nH][nH]c(-c2ccccc2O)c1C(C[N+](=O)[O-])c1ccc(Br)cc1 (stereo not given)
O=C(CSc1nc(-c2ccccc2)nc2c1Cc1ccccc1O2)Nc1ccc(C(=O)O)cc1
CCOC(=O)c1ccc(NC(=O)c2c(NCc3cccs3)sc3c2CCCCC3)cc1
O=C(NC1(O)C(=O)c2ccccc2C1=O)c1ccc(C(F)(F)F)cc1
COC(=O)CC1(C(=O)OC)Oc2ccc(Br)cc2C(=O)N1c1cccc(Cl)c1Cl (stereo not given)
O=C(Nc1nc(-c2ccco2)c(-c2ccco2)s1)c1ccco1
CCc1ccc2c(c1)NC(=O)C2(C)Cc1ccc(Cl)s1 (stereo not given)
Oc1cccc(C=Nc2cccc3ccccc23)c1O
O=C1C(=O)c2cccnc2-c2ncccc21
COc1ccc(C(CC(=O)c2ccc(C)cc2)C(C#N)C#N)cc1OC (stereo not given)
Cc1ccc(O)c(-c2n[nH]c3c2C(c2ccc(F)cc2)N(Cc2ccco2)C3=O)c1 (stereo not given)
COc1cc(-c2cc(OC)c3c(C)oc(C)c3c(=O)c2)ccc1OC(=O)c1ccccc1F
CCOC(=O)c1ccc2ncc(C(=O)OCC)c(Nc3ccc(C)c(Br)c3)c2c1
COc1ccc(CN(C(=O)c2cccs2)c2nccs2)cc1OC
CCCC1=C/C(=C/c2ccc(-c3ccccc3OC)o2)C(=O)O1
Cc1ccc(-n2c(CCC(=O)O)ccc2-c2cccs2)cc1Cl
Cc1cc(SCC(=O)N/N=C/c2ccc(O)c(O)c2)nc2ccccc12
COc1ccccc1N1CSC2=C(C#N)C(c3ccc(SC)cc3)CC(=O)N2C1 (stereo not given)
CC(C)Cc1ccc(CN2C(C(C)C)C(=O)N(Cc3cn(CCC4OCCO4)nn3)CCS2(=O)=O)cc1 (stereo not given)
Cc1cccc(-c2nc3c(cnn3-c3ccccc3)c(=O)n2-c2cccc(Cl)c2)c1
CCCCn1c(COc2cccc(OC)c2)nc2ccccc21
CCOC(=O)c1ccc(NC(=O)CC2Nc3cccc4cccc(c34)NC2=O)cc1 (stereo not given)
COc1ccc(Cl)cc1NC(=O)c1c(NCc2ccc(C)o2)sc2c1CCCCC2
COc1cc(OC)c(NC(=O)CN(C)S(=O)(=O)c2ccc(-c3ccc(=O)[nH]n3)s2)cc1Cl
COc1ccc(C(=O)CSc2nnc(-c3ccco3)c(-c3ccco3)n2)cc1
Cc1ccc(SC/C(O)=C(\C#N)c2nc3ccccc3s2)cc1
Cc1ccc(C)c(-c2ccc(=O)n(Cc3c(F)cccc3Cl)n2)c1
C/C=C/COC(=O)c1[nH]c2c(c1C)C(=O)CC(c1ccco1)C2 (stereo not given)

Biological target: Rap guanine nucleotide exchange factor 4 (Homo sapiens) (UniProt Q8WZA2)
Assay: Confirmatory qHTS for agonist of cAMP-regulated guanine nucleotide exchange factor 4 (EPAC2) (AID 1645884);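 further: nucleotide exchange releases bodipy-GDP from Rap1 and this lowers its fluorescence; on the % scale 0 is the no-effect control and ±100 the full control effect; nearly all actives have a fitted effect of over 65% in size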
Conditions: EPAC2 GEF activity, Rap1B-BODIPY-GDP fluorescence; series mostly up to 154 µM

Sequence of Rap guanine nucleotide exchange factor 4 (Homo sapiens) (Q8WZA2 whole entry, looked up): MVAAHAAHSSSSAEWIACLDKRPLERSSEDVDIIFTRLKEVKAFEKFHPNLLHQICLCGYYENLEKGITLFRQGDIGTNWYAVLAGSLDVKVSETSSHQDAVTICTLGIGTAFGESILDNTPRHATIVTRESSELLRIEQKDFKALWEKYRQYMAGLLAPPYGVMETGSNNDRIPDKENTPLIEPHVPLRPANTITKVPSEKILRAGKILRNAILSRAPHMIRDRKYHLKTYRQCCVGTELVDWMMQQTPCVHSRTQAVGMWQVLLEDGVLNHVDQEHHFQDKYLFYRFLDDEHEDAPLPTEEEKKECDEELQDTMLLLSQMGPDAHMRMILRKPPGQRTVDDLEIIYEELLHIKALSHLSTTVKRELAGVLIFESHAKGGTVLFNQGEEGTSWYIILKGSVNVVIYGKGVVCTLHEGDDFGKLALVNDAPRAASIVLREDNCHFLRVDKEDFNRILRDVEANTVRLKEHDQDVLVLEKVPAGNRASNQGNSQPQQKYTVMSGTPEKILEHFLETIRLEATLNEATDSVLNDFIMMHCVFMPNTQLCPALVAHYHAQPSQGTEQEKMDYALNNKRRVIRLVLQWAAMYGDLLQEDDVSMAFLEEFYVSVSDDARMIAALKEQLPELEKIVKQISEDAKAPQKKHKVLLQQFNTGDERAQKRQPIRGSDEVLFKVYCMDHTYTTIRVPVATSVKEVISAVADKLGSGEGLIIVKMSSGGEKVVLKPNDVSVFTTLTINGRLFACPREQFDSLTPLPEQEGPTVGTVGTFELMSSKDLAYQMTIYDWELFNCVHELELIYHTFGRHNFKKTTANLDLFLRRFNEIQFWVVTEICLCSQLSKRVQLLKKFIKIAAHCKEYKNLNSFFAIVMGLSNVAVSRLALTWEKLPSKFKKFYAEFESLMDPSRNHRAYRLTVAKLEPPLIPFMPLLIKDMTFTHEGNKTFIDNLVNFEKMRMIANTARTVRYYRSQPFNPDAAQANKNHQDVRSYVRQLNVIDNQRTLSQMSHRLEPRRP

Potency, inactive:
Cc1ccc(Nc2nnc(-c3ccc(C)c(S(N)(=O)=O)c3)c3ccccc23)cc1
CCN(C(=O)Cn1c(C(=O)OC)cc2sccc21)c1cccc(C)c1
O=C(Nc1cccc(S(=O)(=O)NC2=NCCCCC2)c1)c1cc(-c2ccc(Cl)cc2)nc2ccccc12
CCc1ccccc1OCC(=O)NCC1COc2ccccc2O1 (stereo not given)
O=C1N(Cc2ccccc2)c2ccccc2C1(O)c1c[nH]c2ccccc12 (stereo not given)
Cc1[nH]n(-c2ccccc2)c(=O)c1C=Nc1ccc(S(=O)(=O)N=C(N)N)cc1
COc1cccc(C(=O)Nc2cccc(C(=O)OCc3cc(=O)n4c(C)csc4n3)c2)c1
CCc1nc2c(OCC3CCCCC3)cccn2c1N(C)C(=O)c1ccc(C)cc1
O=c1[nH][nH]c(-c2ccccc2O)c1C(C[N+](=O)[O-])c1ccc(Br)cc1 (stereo not given)
O=C(CSc1nc(-c2ccccc2)nc2c1Cc1ccccc1O2)Nc1ccc(C(=O)O)cc1
CCOC(=O)c1ccc(NC(=O)c2c(NCc3cccs3)sc3c2CCCCC3)cc1
O=C(NC1(O)C(=O)c2ccccc2C1=O)c1ccc(C(F)(F)F)cc1
COC(=O)CC1(C(=O)OC)Oc2ccc(Br)cc2C(=O)N1c1cccc(Cl)c1Cl (stereo not given)
Oc1cccc(C=Nc2cccc3ccccc23)c1O
O=C1C(=O)c2cccnc2-c2ncccc21
COc1ccc(C(CC(=O)c2ccc(C)cc2)C(C#N)C#N)cc1OC (stereo not given)
Cc1ccc(O)c(-c2n[nH]c3c2C(c2ccc(F)cc2)N(Cc2ccco2)C3=O)c1 (stereo not given)
COc1cc(-c2cc(OC)c3c(C)oc(C)c3c(=O)c2)ccc1OC(=O)c1ccccc1F
CCOC(=O)c1ccc2ncc(C(=O)OCC)c(Nc3ccc(C)c(Br)c3)c2c1
COc1ccc(CN(C(=O)c2cccs2)c2nccs2)cc1OC
Cc1ccc(-n2c(CCC(=O)O)ccc2-c2cccs2)cc1Cl
Cc1cccc(-c2nc3c(cnn3-c3ccccc3)c(=O)n2-c2cccc(Cl)c2)c1
CCCCn1c(COc2cccc(OC)c2)nc2ccccc21
CCOC(=O)c1ccc(NC(=O)CC2Nc3cccc4cccc(c34)NC2=O)cc1 (stereo not given)
COc1ccc(Cl)cc1NC(=O)c1c(NCc2ccc(C)o2)sc2c1CCCCC2
COc1cc(OC)c(NC(=O)CN(C)S(=O)(=O)c2ccc(-c3ccc(=O)[nH]n3)s2)cc1Cl
COc1ccc(C(=O)CSc2nnc(-c3ccco3)c(-c3ccco3)n2)cc1
Cc1ccc(SC/C(O)=C(\C#N)c2nc3ccccc3s2)cc1
Cc1ccc(C)c(-c2ccc(=O)n(Cc3c(F)cccc3Cl)n2)c1
C/C=C/COC(=O)c1[nH]c2c(c1C)C(=O)CC(c1ccco1)C2 (stereo not given)

activation, inactive:
C=CS(=O)(=O)N(Cc1ccccc1Br)[C@H](CO)CC(C)C 1.88% [at 17.1 µM, percent relative to cAMP agonist control]
Cc1ccc(-c2cc(C(=O)Nc3ccc(S(=O)(=O)Nc4onc(C)c4C)cc3)c3ccccc3n2)cc1 6.25% [at 17.1 µM, percent relative to cAMP agonist control]
CCN1CCc2c(sc(NC(=O)c3cc4ccccc4cc3OC)c2C(N)=O)C1 8.91% [at 17.1 µM, percent relative to cAMP agonist control]
Fc1ccccc1C1CC(c2ccco2)=Nc2ccccc2S1 (stereo not given) 8.88% [at 17.1 µM, percent relative to cAMP agonist control]
O=C(Nc1nc(-c2ccco2)c(-c2ccco2)s1)c1ccco1 2.72% [at 17.1 µM, percent relative to cAMP agonist control]
CCc1ccc2c(c1)NC(=O)C2(C)Cc1ccc(Cl)s1 (stereo not given) 0.147% [at 17.1 µM, percent relative to cAMP agonist control]
CCCC1=C/C(=C/c2ccc(-c3ccccc3OC)o2)C(=O)O1 1.16% [at 17.1 µM, percent relative to cAMP agonist control]
Cc1cc(SCC(=O)N/N=C/c2ccc(O)c(O)c2)nc2ccccc12 5.52% [at 17.1 µM, percent relative to cAMP agonist control]
COc1ccccc1N1CSC2=C(C#N)C(c3ccc(SC)cc3)CC(=O)N2C1 (stereo not given) 7.57% [at 17.1 µM, percent relative to cAMP agonist control]
CC(C)Cc1ccc(CN2C(C(C)C)C(=O)N(Cc3cn(CCC4OCCO4)nn3)CCS2(=O)=O)cc1 (stereo not given) 4.64% [at 17.1 µM, percent relative to cAMP agonist control]
